Only some compounds are listed: those with a hit (about 2.7% of all), similar ones and a draw of the others.
PGC1a acetyl inh = inhibitors of PGC1a acetylation signal, primary screen, cell-based, U2OS, AlphaScreen, inhibitor mode; AlphaScreen anti-acetyl-lysine; with virally co-expressed GCN5 acetyltransferase; inhibition, % at 15.6 µM; 350,000 compounds, 0.17% hits; AID 651687, 2012;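 active = every replicate shows inhibition of at least 40%; inconclusive = mean inhibition at least 40% but some replicate below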;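 also: 0% = neutral control wells and 100% = positive control wells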
Env fusion inh = inhibitors of HIV-1 Env-driven cell-cell fusion, primary screen, HeLa-JRFL effector, CEM21 target cells, luciferase; 360,000 compounds, 1.1% hits; inhibition, % at 12.3 µM; AID 651610, 2012;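 active = mean replicate inhibition score of at least 50 and every replicate individually at or above 50; inconclusive = only one of the two criteria met; inactive = mean below 50 and not all replicates reaching 50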;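 also: 0% = plate neutral controls and 100% = maraviroc near 300 nM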
PAX8 reporter = inhibitors of PAX8-driven TPO luciferase reporter, primary screen, RMG-I cells, single concentration; SteadyGlo, 24 h; inhibition, % at 12.6 µM; 360,000 compounds, 1.2% hits; AID 652154, 2013;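 active = mean replicate inhibition at least 60% with every replicate also reaching 60%; inconclusive = only one of the two criteria is met; inactive = mean below 60% and not all replicates reaching 60%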;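 also: luciferase light reporting Pax8 driven TPO promoter activity; plate controls were median of neutral control wells for no effect and mitoxantrone controls for full effect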
GSIS activator = GLuc luminescence reporter in INS-1E cells, primary screen for activators of glucose-dependent secretion of insulin. INS-1E GLuc reporter insulin secretion, 2-3 h. activation, % at 16.6 µM. 370,000 compounds, 0.61% hits;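 active = lowest replicate activation of at least 40%, so every replicate reaches that level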;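 also: 0% = median of neutral control wells and 100% = median of IBMX positive control wells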
CFTR F508del cor = F508del CFTR correction, initial screen, CFBE line, single point; CFBE cells, YFP halide quenching; stimulated with forskolin plus potentiator P3; % fluorescence drop versus neutral controls; activity (quench increase), % at 7.58 µM; 350,000 compounds, 0.36% hits; AID 720511, 2013;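 active = mean added fluorescence quench of at least 8% versus neutral control, with both replicates also reaching 8%; inconclusive = only one of the mean or replicate conditions met; inactive = mean below 8% and not both replicates reaching 8%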;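 also: cells transiently co-express mutant CFTR-F508del with the halide-sensitive YFP; corrector assay measuring rescue of mutant channel to the surface after 24 h compound exposure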
EWS-Fli inh = EWS/Fli-driven NR0B1 reporter inhibitors, primary screen, A673 cells, NR0B1 luciferase, luminescence, MLPCN library; viability-normalised; inhibition, % at 12.6 µM; 350,000 compounds, 0.67% hits; AID 651661, 2012;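 active = mean inhibition of at least 50% after viability correction, with every replicate also passing that limit; inconclusive = mean reaches 50% but only one of two replicates passes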;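 also: firefly luciferase signal divided by Alamar Blue viability fluorescence both relative to DMSO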
An asterisk follows results filed as active; ? = inconclusive; · = no result shown; ! = a repeat was not active; [ ] = another dose, or the depositor's remark.

SMILES	PGC1a acetyl inh	Env fusion inh	PAX8 reporter	GSIS activator	CFTR F508del cor	EWS-Fli inh
CCN(CC)CCn1c(=N)n(CC(O)COc2ccccc2)c2ccccc21 (stereo unspecified)	38.8	14.0	11.9	51.2*	1.0	-7.7
COCC(=O)N(C)C[C@H]1Oc2cc(C#CC(C)(C)O)ccc2S(=O)(=O)N([C@H](C)CO)C[C@H]1C	-5.3	3.5[16.7 µM]	·	6.5	4.3	-6.8
C[C@@H]1CN([C@@H](C)CO)C(=O)c2cc(NC(=O)Nc3cccc4ccccc34)ccc2O[C@@H](C)CCCCO[C@H]1CN(C)S(=O)(=O)c1ccc(F)cc1	-3.2	·	11.8	9.5	-1.4	12.7
O=C(C[C@H]1C[C@H]2c3cc(NC(=O)NC4CCCCC4)ccc3O[C@H]2[C@@H](CO)O1)NCc1ccccc1	-1.9	9.3[16.7 µM]	-6.5	1.5	2.8	-1.4
O=C1C(=O)N(c2nccs2)C(c2ccccc2F)/C1=C(\O)c1ccc2c(c1)OCCO2 (stereo unspecified)	9.1	59.2*	53.7	-0.3	-4.4	-3.1
CCN(C(=O)COC(=O)c1ccc(S(=O)(=O)N2CCCc3ccccc32)cc1)C1CCS(=O)(=O)C1 (stereo unspecified)	-1.9	7.4	97.2*	-12.1	0.9	4.5
C[C@@H]1CN([C@H](C)CO)C(=O)c2cccc(NS(=O)(=O)c3cn(C)cn3)c2O[C@H]1CN(C)C(=O)Nc1ccc(F)cc1	-1.5	73.3*[16.7 µM]	-2.1	-4.6	4.7	23.8
Cc1nn(S(=O)(=O)c2cccs2)c(C)c1Sc1ccc([N+](=O)[O-])cc1	-5.6	97.4*	17.8	3.8	·	·
CCOc1ccc(N(CC(=O)Nc2ccccc2OCC)S(=O)(=O)c2c(C)noc2C)cc1	-7.5	46.0	80.0*	-14.2	7.2	42.4
CCC(=O)OCCNc1cc(SCCC(=O)OC)c2nonc2c1[N+](=O)[O-]	·	14.4	-2.9	-20.9	·	·
C[C@H]1CN([C@@H](C)CO)C(=O)Cc2cc(NC(=O)Cn3cnnn3)ccc2O[C@H]1CN(C)Cc1ccc(C(=O)Nc2ccccc2N)cc1	-10.0	·	10.5	6.0	0.8	-1.8
Cc1ccc(S(=O)(=O)N(C)C[C@@H]2Oc3ccc(NC(=O)Nc4cccc5ccccc45)cc3CC(=O)N([C@H](C)CO)C[C@@H]2C)cc1	11.3	56.5*[16.7 µM]	·	7.1	-1.8	18.3
COc1ccc2oc(-c3ccncc3)cc(=O)c2c1	2.7	30.3	-123.4	52.6*	1.2	-28.6
Cc1nnc(N/N=C/c2cc(C)n(-c3ccc(F)cc3)c2C)n1N	·	·	119.7*	·	-2.5	-8.4
Cc1cc(C)c(C)c(S(=O)(=O)ON2C(=O)c3ccccc3C2=O)c1C	-9.3	·	·	-1.6	-3.4	56.1*
CCOC1=C/C(=C/c2c(N)n3nc(S(=O)(=O)CC)sc3nc2=O)C=CC1=O	·	19.8	1.6	-13.4	9.9*	9.5
COCC1=C([C@H](O)c2ccccc2)[C@H](CO)[C@@H]2C(=O)N(C)C(=O)[C@@H]2C1	2.3	-0.2[16.7 µM]	-5.8	·	0.2	-2.9
CCCCC(=O)NC(c1ccco1)c1cc(Cl)c2cccnc2c1O (stereo unspecified)	8.8	2.5	54.2	-0.8	0.3	46.8
COc1ccc(NC(=O)N2CCCCN3[C@H](CO)[C@H](c4ccc(C#Cc5ccccc5)cc4)[C@H]3C2)cc1	-41.7	·	82.0*	·	-3.4	2.7
C[C@H](CO)N1C[C@H](C)[C@@H](CN(C)Cc2ccc(Oc3ccccc3)cc2)Oc2c(NC(=O)Nc3ccc(F)cc3)cccc2C1=O	-8.9	·	·	-10.8	-1.7	-15.5
O=C(C[C@@H]1CC[C@H](NC(=O)C2CCOCC2)[C@@H](CO)O1)NCc1ccccc1Cl	5.6	6.7[16.7 µM]	-48.1	-5.3	-4.2	4.0
O=c1ccc(-c2ccc(S(=O)(=O)Nc3cccc([N+](=O)[O-])c3)s2)n[nH]1	13.2	3.1	-1.5	77.4*	-0.9	·
C[C@@H](NC(=O)C[C@H]1CC[C@@H]2[C@H](COC[C@@H](O)CN2Cc2cc(F)ccc2F)O1)c1ccccc1	-6.4	-1.4[16.7 µM]	13.5	-4.1	0.8	-4.2
Cc1csc(N=Nc2ccc(N(C)C)cc2)[n+]1[O-]	·	26.6	68.1*	-27.4	1.2	-13.7
Oc1ccc(N=Nc2ccc3c(c2)OCCO3)c2ncccc12	2.0	11.8	76.3*	22.3	0.1	21.3
SMILES	PGC1a acetyl inh	Env fusion inh	PAX8 reporter	GSIS activator	CFTR F508del cor	EWS-Fli inh
COc1ccccc1C#Cc1cnc2c(c1)C(=O)N([C@H](C)CO)C[C@H](C)[C@@H](CN(C)C(=O)CN(C)C)O2	9.5	2.2[16.7 µM]	·	1.0	-2.0	-0.9
Nc1c(Cl)ncnc1N/N=C/c1ccccn1	·	·	67.0*	24.7	·	·
CC1CCC(C(C)C)C(OC(=O)COC(=O)c2cccn2C)C1 (stereo unspecified)	-7.3	·	·	·	·	·
C[C@H](CO)N1C[C@H](C)[C@H](CN(C)S(=O)(=O)c2ccccc2)Oc2ccc(NC(=O)NC3CCCCC3)cc2CC1=O	0.9	87.3*	3.4	-15.3	1.6	-2.9
COc1ccc(NC(=O)Nc2ccc3c(c2)C(=O)N([C@H](C)CO)C[C@H](C)[C@H](CN(C)CC2CC2)OCCCC[C@H](C)O3)cc1	17.1	64.1*[16.7 µM]	3.1	9.6	3.3	·
CN(C[C@H]1N[C@@H](CO)[C@@H]1c1ccc(-c2cccnc2)cc1)C(=O)c1ccccc1	-24.9	·	98.3*	8.0	-12.8	21.0
C[C@@H]1CCCCO[C@@H](CN(C)C(=O)Nc2ccc(C(F)(F)F)cc2)[C@H](C)CN([C@H](C)CO)C(=O)c2cc(NS(=O)(=O)c3ccc(F)cc3)ccc2O1	-1.0	-77.6[16.7 µM]	88.0*	6.7	-0.7	19.9
COc1ccc(NC(=O)Nc2cccc3c2O[C@@H](CN(C)C(=O)Nc2ccc(OC)cc2)[C@H](C)CN([C@H](C)CO)C3=O)cc1	12.8	-24.6[16.7 µM]	10.1	1.6	5.4	-13.1
Cc1ccc(S(=O)(=O)N(C)C[C@H]2Oc3c(NC(=O)Nc4ccccc4)cccc3C(=O)N([C@H](C)CO)C[C@@H]2C)cc1	8.3	13.9[16.7 µM]	20.0	-5.4	-3.0	3.1
CCC(=O)Nc1nc(-c2ccc3c(c2)CC(C)N3S(C)(=O)=O)cs1 (stereo unspecified)	-9.1	-7.8	-83.2	-23.5	-3.5	-45.3
Nc1nc(Cl)cc(Nc2ccccc2Cl)n1	·	-32.1	-18.3	18.7	0.6	-18.7
CCOC(=O)[C@]12CCCC=C1N(Cc1ccccc1)C(=O)[C@H](CC(=O)NCCCOC)C2	·	59.5*	-17.6	10.4	1.9	0.0
C[C@@H]1CCCCO[C@H](CN(C)C(=O)Nc2ccccc2)[C@@H](C)CN([C@H](C)CO)C(=O)c2cc(NC(=O)Nc3ccc(C(F)(F)F)cc3)ccc2O1	9.4	·	12.3	5.9	1.2	-1.5
CC(C)CCSc1nc(N)c(C#N)cc1C#N	-6.7	82.5*	·	-10.6	·	·
COc1ccc(-c2ccc(C3[C@H]4CNC[C@@H]3N4C(=O)Nc3ccccc3F)cc2)cc1 (stereo partly specified)	6.6	·	·	-24.2	-4.7	·
CCCCCn1ccc(=O)c2c(C(F)(F)F)nccc21	-1.0	50.8*	-0.3	·	·	·
CC(=O)c1cc(C#N)c(SCCC(C)C)nc1C	3.6	·	·	4.2	-2.0	-11.6
